Structures are written as SMILES. Where a structure was tested more than once in an assay, its records may differ in their call. Active and inactive are the calls of the source. The calls were made as follows: active = hit-call score of the fitted dose curve at least 0.9, where 1 is the maximum; inactive = score below 0.9.

The nature of the experiment: CCTE_Shafer_MEA_dev_interburst_interval_mean: CCTE's Neural Network Formation Assay for Mean Interburst Interval, Shafer Lab (AID 2284046). The protocol: CCTE_Shafer_MEA_dev assay is conducted using Axion Biosystems 48 well microelectrode array (MEA) plates and Maestro recording system. Each well of the MEA plate contains a grid of 16 microelectrodes embedded in the culture surface. Electrically active cells, such as neurons, can be cultured over the electrodes, and electrical activity in these cells can be recorded extracellularly. The spontaneous firing of neurons is captured from each electrode on a microsecond timescale providing both temporally and spatially precise data. […] The CCTE_Shafer_MEA_dev assay uses primary cultures of rat cortical neurons. Recordings are made on days post-plating 5, 7, 9 and 12. As these cultures mature over time, neural networks develop functional activity and form cohesive networks in which electrical activity can be highly coordinated. CCTE_Shafer_MEA_dev_interburst_interval_mean is 1 of 19 assay components of the CCTE_Shafer_MEA_dev assay. It measures the average time interval between consecutive single-electrode bursts (temporally-clustered groups of action potential firing) during a recording in a microelectrode array (MEA) using Axion Biosystems Maestro 768 channel amplifier with the AxIS adaptive spike detector. The mean inter-burst interval is averaged across the actively bursting electrodes to report a well-mean value. To collapse across multiple recordings made on days post-plating 5, 7, 9 and 12, the trapezoidal area-under-the-curve of the component is calculated.Data from the assay component CCTE_Shafer_MEA_dev_interburst_interval_mean was analyzed into 1 assay endpoint. This assay endpoint, CCTE_Shafer_MEA_dev_interburst_interval_mean, was analyzed in the negative analysis fitting direction relative to DMSO as the negative control and baseline of activity. Using a type of functional reporter, gain or loss-of-signal activity can be used to understand electrical activity.
On the day prior to culture, each well was coated thoroughly with 150 uL of 0.05% polyethyleneimine (PEI, Sigma Cat P3143) in 50 mM HEPES (Sigma Cat H7523) at a pH of 8. The plate was incubated at 37C for one hour. PEI was rinsed out with 500 uL of sterile water three times. Plates were stored at 4C until the day of culture. This culture was plated at a seeding density of 1.5 x 10^5 cells/well on a 48-well MEA plate, prepared as described above. Cells were administered via a 25 uL media/laminin ([…]; Sigma Cat L2020-1MG) drop directly onto the microelectrode array, as adding the cells with the laminin results in better attachment than pre-coating with laminin. After 2 hours, an additional 475 uL of cortical media was added and the cells returned to the incubator. Exposure starts at day 0 of plating and is continued over twelve days of network development until the experiment is terminated. Cells are fed with fresh medium on DIV 5 and 9, following the recordings on those days. The entire volume of media in the well is exchanged and any vehicle or compound treatment is renewed. Complete details are found in OP-NHEERL/ISTD/SBB/TJS/2015-03-r0 (available on request, email shafer.tim@epa.gov). Measurement of the electrical activity is non-invasive, and recordings can be made from the same plate over multiple different days of the culture. In cortical neurons, this allows for the measurement of extracellular action potentials over the period during which networks form in the MEA plate.
As to `CN1CCC[C@H]1c1cccnc1`, the call was inactive.

Regarding `c1ccc2c(c1)Cc1ccccc1-2`, the outcome was inactive.

For `c1ccc2cc3c(ccc4ccccc43)cc2c1`, the call was inactive.

Consider `OCCC(F)(F)C(F)(F)C(F)(F)C(F)(F)C(F)(F)C(F)(F)F`, for which the molecule was classed as inactive.

Consider `C=C(C)C(=O)OCCC(F)(F)C(F)(F)C(F)(F)C(F)(F)C(F)(F)C(F)(F)F`, for which the call was inactive.

Regarding `OCCC(F)(F)C(F)(F)C(F)(F)C(F)(F)C(F)(F)C(F)(F)C(F)(F)C(F)(F)F`, the molecule was classed as inactive.

Usually AC50 stands for the concentration giving half of the maximal activity seen. Take `CC1=C(/C=C/C(C)=C/C=C/C(C)=C/C(=O)O)C(C)(C)CCC1`: the AC50 is 3.54 µM (active).

`CC(O)CO` (stereo unspecified): the molecule was called inactive.

In the case of `CC#C[C@]1(O)CC[C@H]2[C@@H]3CCC4=CC(=O)CCC4=C3[C@@H](c3ccc(N(C)C)cc3)C[C@@]21C`, the molecule was called inactive and the half-maximal activity concentration (AC50) is 2.69 µM (active).

In the case of `c1ccc2c(c1)ccc1ccccc12`, the molecule was called inactive.
